Calls of active or inactive are those of the source. The calls were made as follows: active = hit-call score of the fitted dose curve at least 0.9, where 1 is the maximum; inactive = score below 0.9.
How the values were obtained:
[1] = ATG_GLI_CIS: Attagene CIS-FACTORIAL HepG2 Assay for human Zinc Finger Protein GLI1 (AID 2282945); conditions: HepG2, Attagene cis-factorial reporter mRNA, GLI element; actives raise or lower the signal
Procedure, shortened: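 HepG2 cells transiently transfected with cis-promoter multiplexed reporter units report endogenous transcription factor activity. After 24 h chemical exposure, reporter mRNA was quantified by RT-PCR, 6-FAM labelling, HpaI digestion and capillary electrophoresis, with bidirectional fitting against DMSO.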

[2] = ATG_GRE_CIS: Attagene CIS-FACTORIAL HepG2 Assay for human Glucocorticoid Response Elements (GRE) (AID 2282947); conditions: HepG2 GRE cis-reporter, Attagene multiplex mRNA; actives raise or lower the signal
Procedure, shortened: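 Following 24 h chemical exposure of transiently transfected HepG2 cells, total RNA was reverse-transcribed and reporter cDNA amplified, fluorescently labelled and sized by capillary electrophoresis. Signal gain or loss was fitted relative to DMSO vehicle.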

[3] = ATG_ISRE_CIS: Attagene CIS-FACTORIAL HepG2 Assay for human Interferon Regulatory Factor 1 (IRF1) binding to an Interferon-Stimulated Response Element (ISRE) (AID 2282948); conditions: HepG2 ISRE cis-reporter (Attagene), mRNA transcription readout; actives raise or lower the signal
Procedure, shortened: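 Quantitation relies on labelled RT-PCR fragments separated by capillary electrophoresis. Human HepG2 cells bearing cis-promoter reporter constructs were treated 24 h; DMSO served as baseline for bidirectional fitting.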

[4] = ATG_M_32_CIS: Attagene CIS-FACTORIAL HepG2 Assay for M32 Transcription Factor (Internal Marker) (AID 2282949); conditions: HepG2 Attagene cis-factorial M32 reporter, mRNA; actives raise or lower the signal;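 also: background control marker of the multiplexed CIS panel rather than a real target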
Procedure, shortened: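 Fluorescent capillary electrophoresis peaks of HpaI-digested, FAM-labelled RT-PCR reporter products give the signal. Source: transiently transfected human liver HepG2 cells, 24 h after chemical dosing; bidirectional fitting against DMSO.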

[5] = ATG_M_06_CIS: Attagene CIS-FACTORIAL HepG2 Assay for M06 Transcription Factor (Internal Marker) (AID 2282950); conditions: HepG2 Attagene CIS-FACTORIAL M06 internal marker reporter; actives raise or lower the signal
Procedure, shortened: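 Read-out is fluorescence of labelled reporter cDNA fragments resolved by capillary electrophoresis after RT-PCR. Cells: HepG2 carrying transfected cis-promoter reporter units, treated 24 h. Gain or loss of signal fitted relative to DMSO.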

[6] = molecular target: Hypoxia-inducible factor 1-alpha (Homo sapiens) (UniProt Q16665); assay: ATG_HIF1a_CIS: Attagene CIS-FACTORIAL HepG2 Assay for human Hypoxia Inducible Factor 1 (HIF1A) (AID 2282951); conditions: HepG2 Attagene cis-factorial HIF1a reporter transcription; actives raise or lower the signal
Chain of Hypoxia-inducible factor 1-alpha (Homo sapiens) (Q16665 whole entry, looked up): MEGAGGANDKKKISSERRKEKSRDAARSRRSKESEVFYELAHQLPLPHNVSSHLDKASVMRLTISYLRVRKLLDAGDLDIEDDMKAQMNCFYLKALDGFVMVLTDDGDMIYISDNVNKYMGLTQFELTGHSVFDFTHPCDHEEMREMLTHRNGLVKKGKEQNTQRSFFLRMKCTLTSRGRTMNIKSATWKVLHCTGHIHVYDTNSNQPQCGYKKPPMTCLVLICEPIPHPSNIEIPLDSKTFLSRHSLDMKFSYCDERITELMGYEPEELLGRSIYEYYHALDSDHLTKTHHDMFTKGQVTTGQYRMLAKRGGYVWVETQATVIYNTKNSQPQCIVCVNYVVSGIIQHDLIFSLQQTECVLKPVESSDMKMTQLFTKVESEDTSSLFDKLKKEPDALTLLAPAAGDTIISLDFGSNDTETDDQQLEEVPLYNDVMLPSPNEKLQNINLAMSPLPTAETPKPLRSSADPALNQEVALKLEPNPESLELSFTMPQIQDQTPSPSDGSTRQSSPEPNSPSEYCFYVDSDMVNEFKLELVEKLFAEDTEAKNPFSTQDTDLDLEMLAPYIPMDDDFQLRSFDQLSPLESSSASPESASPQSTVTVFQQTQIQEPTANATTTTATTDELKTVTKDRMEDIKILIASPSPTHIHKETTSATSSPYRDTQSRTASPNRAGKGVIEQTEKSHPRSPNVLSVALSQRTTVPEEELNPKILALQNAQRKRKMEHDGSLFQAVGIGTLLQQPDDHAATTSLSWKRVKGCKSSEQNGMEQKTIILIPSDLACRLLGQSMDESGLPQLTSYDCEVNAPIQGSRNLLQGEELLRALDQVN
Procedure, shortened: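 Measures endogenous transcription-factor activity through cis-regulated reporter mRNA in HepG2. Cells dosed 24 h; transcripts quantified by RT-PCR with 6-FAM-labelled products separated by capillary electrophoresis; DMSO serves as negative control.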

[7] = molecular target: Hepatocyte nuclear factor 6 (Homo sapiens) (UniProt Q9UBC0); assay: ATG_HNF6_CIS: Attagene CIS-FACTORIAL HepG2 Assay for human Hepatocyte Nuclear Factor 6 (HNF6) (AID 2282952); conditions: HepG2 Attagene cis-factorial HNF6 reporter transcription; actives raise or lower the signal
Chain of Hepatocyte nuclear factor 6 (Homo sapiens) (Q9UBC0 whole entry, looked up): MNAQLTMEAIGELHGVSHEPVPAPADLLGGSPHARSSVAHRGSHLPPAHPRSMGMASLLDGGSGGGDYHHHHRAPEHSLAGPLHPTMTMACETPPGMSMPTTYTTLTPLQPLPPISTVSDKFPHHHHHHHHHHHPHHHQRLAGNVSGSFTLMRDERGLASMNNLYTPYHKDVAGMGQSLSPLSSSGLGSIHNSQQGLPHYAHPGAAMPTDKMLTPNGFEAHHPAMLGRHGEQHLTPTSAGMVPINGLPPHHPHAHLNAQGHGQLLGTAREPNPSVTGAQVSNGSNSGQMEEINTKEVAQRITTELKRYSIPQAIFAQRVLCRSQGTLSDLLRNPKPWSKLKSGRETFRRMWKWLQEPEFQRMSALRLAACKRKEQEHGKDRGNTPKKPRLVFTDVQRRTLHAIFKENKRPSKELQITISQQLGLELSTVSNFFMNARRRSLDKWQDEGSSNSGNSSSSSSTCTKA
Procedure, shortened: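 HepG2, transient MRTU transfection (cis promoters); 24 h chemical exposure; total RNA → oligo(dT) RT → PCR → 6-FAM labelling → HpaI cut → CE; bidirectional fit vs DMSO.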

[8] = molecular target: Heat shock factor protein 1 (Homo sapiens) (UniProt Q00613); assay: ATG_HSE_CIS: Attagene CIS-FACTORIAL HepG2 Assay for human Heat Shock Transcription Factor 1 (HSE) (AID 2282953); conditions: HepG2 HSE cis-reporter, Attagene RNA transcription; actives raise or lower the signal
Chain of Heat shock factor protein 1 (Homo sapiens) (Q00613 whole entry, looked up): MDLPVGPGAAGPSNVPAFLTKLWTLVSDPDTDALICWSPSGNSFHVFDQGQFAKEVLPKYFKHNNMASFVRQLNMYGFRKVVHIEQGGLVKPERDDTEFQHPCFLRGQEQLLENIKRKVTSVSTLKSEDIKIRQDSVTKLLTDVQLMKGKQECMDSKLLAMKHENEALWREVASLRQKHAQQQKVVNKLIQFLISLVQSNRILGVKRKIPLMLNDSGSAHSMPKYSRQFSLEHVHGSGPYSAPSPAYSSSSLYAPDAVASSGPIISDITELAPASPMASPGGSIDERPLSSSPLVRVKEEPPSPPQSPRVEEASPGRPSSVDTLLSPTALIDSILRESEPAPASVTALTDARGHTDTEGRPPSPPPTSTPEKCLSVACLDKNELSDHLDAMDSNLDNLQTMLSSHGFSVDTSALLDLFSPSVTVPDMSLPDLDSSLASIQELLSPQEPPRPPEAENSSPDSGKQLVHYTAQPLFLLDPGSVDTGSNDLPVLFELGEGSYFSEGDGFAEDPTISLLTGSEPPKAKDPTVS
Procedure, shortened: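 HepG2, transient MRTU transfection, cis-promoter reporters (endogenous TF activity). 24 h compound. RNA → oligo(dT) RT → PCR → 6-FAM primer extension → HpaI cut → CE. Bidirectional fit vs DMSO.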

[9] = ATG_MRE_CIS: Attagene CIS-FACTORIAL HepG2 Assay for human Metal Responsive Element (MRE) (AID 2282954); conditions: HepG2 MRE cis-reporter transcription, Attagene multiplex; actives raise or lower the signal
Procedure, shortened: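 Step one: transfect HepG2 with cis-regulated reporter units. Step two: dose 24 h. Step three: isolate RNA, RT-PCR, 6-FAM label, HpaI digest, capillary electrophoresis. Fit bidirectionally to DMSO.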

[10] = molecular target: Paired box protein Pax-6 (Homo sapiens) (UniProt P26367); assay: ATG_Pax6_CIS: Attagene CIS-FACTORIAL HepG2 Assay for human Paired Box 6 (PAX6) (AID 2282956); conditions: HepG2 CIS-FACTORIAL PAX6 reporter transcription, RNA readout; actives raise or lower the signal
Chain of Paired box protein Pax-6 (Homo sapiens) (P26367 whole entry, looked up): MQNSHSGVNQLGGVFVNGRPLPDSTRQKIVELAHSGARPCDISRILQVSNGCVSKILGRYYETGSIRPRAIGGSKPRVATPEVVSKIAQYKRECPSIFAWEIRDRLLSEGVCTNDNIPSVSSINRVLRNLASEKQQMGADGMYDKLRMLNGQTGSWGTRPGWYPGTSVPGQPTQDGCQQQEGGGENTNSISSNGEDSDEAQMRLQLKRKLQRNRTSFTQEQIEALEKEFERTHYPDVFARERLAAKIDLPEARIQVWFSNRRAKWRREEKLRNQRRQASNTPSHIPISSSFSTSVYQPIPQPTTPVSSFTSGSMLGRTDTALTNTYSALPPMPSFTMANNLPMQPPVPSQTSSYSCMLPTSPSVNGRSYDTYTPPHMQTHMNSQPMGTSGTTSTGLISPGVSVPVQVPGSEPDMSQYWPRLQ
Procedure, shortened: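 After twenty-four hours of chemical exposure, transfected HepG2 cells are harvested for RNA. Cis-promoter reporter transcripts are amplified, fluorescently labelled and sized by capillary electrophoresis, with gain and loss of signal scored against DMSO.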

[11] = ATG_PXRE_CIS: Attagene CIS-FACTORIAL HepG2 Assay for human Pregnane X Receptor Element (PXRE) (AID 2282957); conditions: HepG2 Attagene CIS-FACTORIAL PXRE reporter, mRNA; actives raise or lower the signal
Procedure, shortened: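 Transfect HepG2 with MRTUs (cis promoter elements); dose chemical, incubate 24 h; isolate RNA, RT with oligo(dT), PCR, 6-FAM label, HpaI cut, CE. Gain/loss fit vs DMSO.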

[12] = ATG_RORE_CIS: Attagene CIS-FACTORIAL HepG2 Assay for human RAR-related Orphan Receptor Element (RORE) (AID 2282959); conditions: HepG2 Attagene cis-factorial RORE reporter, mRNA; actives raise or lower the signal
Procedure, shortened: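 Cells were HepG2 carrying transfected cis-regulated reporter constructs, dosed for 24 hours. Total RNA was reverse-transcribed and reporter cDNA amplified, fluorescently labeled and sized by capillary electrophoresis. Activity was fitted bidirectionally relative to DMSO.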

[13] = molecular target: Transcription factor Sp1 (Homo sapiens) (UniProt P08047); assay: ATG_Sp1_CIS: Attagene CIS-FACTORIAL HepG2 Assay for human Specificity Protein 1 (Sp1) (AID 2282961); conditions: HepG2 Sp1 cis-reporter transcription, actives raise or lower the signal
Chain of Transcription factor Sp1 (Homo sapiens) (P08047 whole entry, looked up): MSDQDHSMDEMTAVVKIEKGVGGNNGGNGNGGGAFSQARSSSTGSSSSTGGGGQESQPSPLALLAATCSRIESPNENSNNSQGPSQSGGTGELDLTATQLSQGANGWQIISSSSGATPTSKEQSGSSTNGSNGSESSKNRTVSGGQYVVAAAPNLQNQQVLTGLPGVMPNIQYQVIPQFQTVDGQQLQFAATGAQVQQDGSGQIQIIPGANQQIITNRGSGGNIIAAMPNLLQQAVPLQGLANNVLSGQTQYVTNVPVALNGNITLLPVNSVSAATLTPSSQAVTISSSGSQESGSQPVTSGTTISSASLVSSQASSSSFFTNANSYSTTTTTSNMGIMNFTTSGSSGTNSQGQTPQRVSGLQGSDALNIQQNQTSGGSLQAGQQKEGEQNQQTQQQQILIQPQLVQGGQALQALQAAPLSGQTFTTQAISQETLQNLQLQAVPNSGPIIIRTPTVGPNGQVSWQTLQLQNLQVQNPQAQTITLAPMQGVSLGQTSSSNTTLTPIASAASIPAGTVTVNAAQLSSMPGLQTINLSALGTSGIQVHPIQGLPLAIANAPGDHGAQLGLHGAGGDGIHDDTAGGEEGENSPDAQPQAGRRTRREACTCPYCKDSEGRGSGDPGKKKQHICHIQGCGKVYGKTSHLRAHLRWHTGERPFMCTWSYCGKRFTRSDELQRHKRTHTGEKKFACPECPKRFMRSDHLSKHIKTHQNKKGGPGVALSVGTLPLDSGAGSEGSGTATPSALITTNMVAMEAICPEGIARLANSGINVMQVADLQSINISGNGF
Procedure, shortened: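 Endogenous Sp1 activity was gauged in human liver HepG2 cells bearing transfected reporter units under a cis-regulating promoter. After 24 h dosing, reporter mRNA was quantified by RT-PCR with capillary electrophoresis, and activity fitted bidirectionally versus DMSO.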

[14] = molecular target: Signal transducer and activator of transcription 3 (Homo sapiens) (UniProt P40763); assay: ATG_STAT3_CIS: Attagene CIS-FACTORIAL HepG2 Assay for human Signal Transducer and Activator of Transcription 3 (STAT3) (AID 2282963); conditions: HepG2, Attagene cis-factorial STAT3 reporter transcription; actives raise or lower the signal
Chain of Signal transducer and activator of transcription 3 (Homo sapiens) (P40763 whole entry, looked up): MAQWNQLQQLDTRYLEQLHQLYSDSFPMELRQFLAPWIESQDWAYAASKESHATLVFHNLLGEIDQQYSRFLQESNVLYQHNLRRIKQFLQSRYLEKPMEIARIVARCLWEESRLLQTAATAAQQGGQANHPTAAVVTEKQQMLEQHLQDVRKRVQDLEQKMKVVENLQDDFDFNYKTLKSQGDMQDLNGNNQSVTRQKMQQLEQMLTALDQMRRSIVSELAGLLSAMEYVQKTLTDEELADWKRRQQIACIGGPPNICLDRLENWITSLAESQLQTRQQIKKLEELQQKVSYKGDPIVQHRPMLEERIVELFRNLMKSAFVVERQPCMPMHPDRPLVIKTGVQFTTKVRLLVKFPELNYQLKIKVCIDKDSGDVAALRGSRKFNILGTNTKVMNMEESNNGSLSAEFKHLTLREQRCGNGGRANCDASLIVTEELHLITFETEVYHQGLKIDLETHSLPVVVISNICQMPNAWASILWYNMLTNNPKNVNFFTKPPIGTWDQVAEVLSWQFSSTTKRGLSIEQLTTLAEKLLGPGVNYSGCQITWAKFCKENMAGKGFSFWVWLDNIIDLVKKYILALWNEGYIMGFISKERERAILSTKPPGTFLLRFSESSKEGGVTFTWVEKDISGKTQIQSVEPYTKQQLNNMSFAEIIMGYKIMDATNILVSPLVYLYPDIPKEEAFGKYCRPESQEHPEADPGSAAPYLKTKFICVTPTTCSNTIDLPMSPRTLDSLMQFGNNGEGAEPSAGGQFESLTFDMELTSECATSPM
Procedure, shortened: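 Transcript-level reporter assay. HepG2 transient MRTU transfection, 24 h exposure, fluorescence detection after RT-PCR and CE; DMSO baseline.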

[15] = ATG_TA_CIS: Attagene CIS-FACTORIAL HepG2 Assay for human TA Basal Promoter (AID 2282964); conditions: HepG2 Attagene CIS-factorial TA basal promoter reporter; actives raise or lower the signal
Procedure, shortened: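 Read-out: fluorescent reporter-transcript fragments resolved by capillary electrophoresis after RT-PCR and HpaI digestion. Source: HepG2 cells carrying transiently transfected multi-reporter cis constructs, treated 24 h. Endpoint fitted bidirectionally relative to DMSO.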

[16] = ATG_PBREM_CIS: Attagene CIS-FACTORIAL HepG2 Assay for human Phenobarbital-responsive Enhancer Module (PBREM) (AID 2282955); conditions: HepG2 PBREM cis-reporter, Attagene multiplexed transcription; actives raise or lower the signal
Procedure, shortened: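 Fluorescence of labelled reporter cDNA fragments, resolved by capillary electrophoresis, gives mRNA induction in transfected HepG2 cells treated for 24 h; DMSO serves as negative control and baseline.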

[17] = ATG_PPRE_CIS: Attagene CIS-FACTORIAL HepG2 Assay for human Peroxisome Proliferator-activated Response Element (PPRE) (AID 2282958); conditions: HepG2 PPRE cis-element reporter, Attagene transcription factor profiling; actives raise or lower the signal
Procedure, shortened: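 Cells are first transfected transiently with the multiplexed reporter library, then dosed for 24 h. Total RNA is reverse-transcribed, amplified, fluorescently end-labeled and HpaI-cut before capillary electrophoresis; activity is fitted bidirectionally against DMSO controls.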

[18] = ATG_Sox_CIS: Attagene CIS-FACTORIAL HepG2 Assay for human SRY-box transcription factor (SOX) (AID 2282960); conditions: HepG2 Attagene cis-factorial SOX reporter, mRNA; actives raise or lower the signal
Procedure, shortened: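 Transient MRTU transfection of HepG2; 24 h compound incubation; TriZol RNA, oligo(dT) RT, PCR, 6-FAM primer extension, HpaI cut, CE. Bidirectional fit, DMSO = baseline.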

[19] = ATG_SREBP_CIS: Attagene CIS-FACTORIAL HepG2 Assay for human Sterol Regulatory Element Binding (SREBP) (AID 2282962); conditions: HepG2 Attagene cis-factorial SREBP reporter, mRNA; actives raise or lower the signal
Procedure, shortened: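 Twenty-four hours after chemical dosing of transfected HepG2 cultures, reporter RNA was converted to cDNA, amplified, end-labelled with 6-FAM and resolved by capillary electrophoresis. Responses were fitted relative to DMSO.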

Measured: AC50

CCO[Si](CCC#N)(OCC)OCC
inactive: [1] | [2] | [3] | [4] | [5] | [6] | [7] | [8] | [9] | [10] | [11] | [12] | [13] | [14] | [15]

O=Cc1ccccc1O
inactive: [1] | [2] | [3] | [4] | [5] | [6] | [7] | [9] | [16] | [10] | [17] | [18] | [13] | [19] | [15]
active: [11] 100 µM | [12] 76.3 µM

Cc1cc(O)c2c(c1)C(=O)c1cc(O)cc(O)c1C2=O
active: [2] 18.5 µM | [3] 36.2 µM | [9] 18.9 µM | [16] 14.9 µM | [17] 12 µM | [13] 8.81 µM
inactive: [1] | [4] | [5] | [6] | [7] | [10] | [11] | [12] | [18] | [19] | [14] | [15]

CC(=O)CCC(=O)O
active: [11] 63.8 µM
inactive: [1] | [2] | [3] | [4] | [5] | [6] | [7] | [9] | [16] | [10] | [18] | [13] | [19] | [14] | [15]

C=COCC1CCC(COC=C)CC1 (centres undefined)
inactive: [1] | [2] | [3] | [4] | [5] | [6] | [7] | [9] | [16] | [10] | [11] | [12] | [18] | [13] | [19] | [15]

c1ccc2scnc2c1
inactive: [1] | [2] | [3] | [4] | [5] | [6] | [7] | [8] | [9] | [10] | [12] | [18] | [13] | [19] | [14] | [15]
active: [11] 55.6 µM

CN(C)CCC=C1c2ccccc2CCc2ccccc21
active: [3] 21.5 µM | [9] 43.2 µM | [11] 13.2 µM | [13] 45.3 µM
inactive: [1] | [2] | [4] | [5] | [7] | [8] | [16] | [10] | [17] | [12] | [18] | [19] | [14] | [15]

CC(C)(C)c1cccc(O)c1
active: [11] 11.5 µM
inactive: [1] | [2] | [3] | [4] | [5] | [6] | [7] | [9] | [10] | [17] | [18] | [13] | [14] | [15]

CCC=C(C)C=O
active: [11] 24.7 µM
inactive: [1] | [2] | [3] | [4] | [5] | [7] | [8] | [9] | [16] | [10] | [17] | [12] | [13] | [19] | [14] | [15]

— PubChem BioAssay (EPA / NIEHS)
